Results as given in the supplement of paper PMC11219838.
Values without a mark were called inactive.

Key:
Conditions in all cases: 60 µM; 5 days; temperature: 20 °C
[1] = system: Meloidogyne hapla J2; assay: proportion of mobile M. hapla J2 relative to DMSO control (fraction of DMSO control); higher = more viable, less nematicidal, active = 0.7 or less
Outline: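 About 25 M. hapla J2 were placed in each well of a 96-well plate in distilled water, and compound was pinned in to a final 60 µM with 0.6% v/v DMSO. The sealed plates were shaken at 200 rpm at 20 °C for 5 days, after which 2 µL of 1 M NaOH went into each well. Mobility was then scored under the microscope and divided by the mean value from DMSO-only wells on the same plate. Each plate held eight such DMSO wells, and two biological replicates were averaged.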

[2] = system: Caenorhabditis elegans dauer (daf-2(e1370)); assay: proportion of mobile C. elegans dauer larvae relative to DMSO control (fraction of DMSO control); higher = more viable, less nematicidal, active = 0.63 or less; extreme values may be limits of the assay
Outline: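 The proportion of mobile worms, relative to DMSO wells, was scored by dissection microscope and averaged over two biological replicates. Worms were C. elegans dauers, about 20 per well in liquid NGM in 96-well plates, generated from synchronized larvae on MYOB plates with E. coli OP50 at 25 °C for 48 h. They were treated with compound pinned to 60 µM final (0.6% v/v DMSO) and kept in sealed plates shaken at 200 rpm for 5 days at 20 °C.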

[3] = system: Ditylenchus dipsaci; assay: proportion of mobile D. dipsaci (mixed stage) relative to DMSO control (fraction of DMSO control); higher = more viable, less nematicidal, active = 0.86 or less; extreme values may be limits of the assay
Outline: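 Ditylenchus dipsaci nematodes were cultured on pea plants in Gamborg B-5 agar, then extracted into water through a filter funnel, and roughly 20 worms in distilled water were placed in each well of a 96-well plate. Compound was pinned in to a final concentration of 60 µM (0.6% v/v DMSO), and the sealed plates were shaken at 200 rpm for 5 days at 20 °C. Mobile worms were counted under the microscope after 2 µL of 1 M NaOH was added. Mobility is given relative to DMSO controls as the mean of two biological replicates.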

With `Brc1ccccc1-c1nc(-c2ccccn2)no1` as the compound, how does the “proportion of mobile M. hapla J2” value [1] read?
The value was 0.678 (active).

What about the “proportion of mobile C. elegans dauer larvae” value [2] of the same compound?
The value was 0.738.

And the “proportion of mobile D. dipsaci” value [3]?
Its value is 1.

Which results are given for `COc1cccc(-c2nc(-c3ccccc3)no2)c1`?
proportion of mobile M. hapla J2 [1]: 1.04; proportion of mobile C. elegans dauer larvae [2]: 0.861; proportion of mobile D. dipsaci [3]: 1

`O=S(=O)(CCC(F)=C(F)F)c1ncc(Cl)s1` [fluensulfone] was tested. Which “proportion of mobile M. hapla J2” value [1] did it give?
Its value is 0.0622 (active).

What about the “proportion of mobile C. elegans dauer larvae” value [2] of the same compound?
The value was 1.

And the “proportion of mobile D. dipsaci” value [3]?
Its value is 1.

For `Cc1ccc(-c2noc(-c3ccc(Br)cc3)n2)cc1`, which “proportion of mobile M. hapla J2” value [1] is on record?
The value was 1.05.

And the “proportion of mobile C. elegans dauer larvae” value [2]?
Its value is 1.

And the “proportion of mobile D. dipsaci” value [3]?
Its value is 1.

What does the source list for `Cc1ccc(-c2noc(-c3ccccc3C)n2)cc1`?
proportion of mobile M. hapla J2 [1]: 1.04; proportion of mobile C. elegans dauer larvae [2]: 0.562 (active); proportion of mobile D. dipsaci [3]: 1

With `Clc1ccc(CSc2nnc(-c3ccccc3)o2)cc1Cl` as the compound, how does the “proportion of mobile M. hapla J2” value [1] read?
The value was 1.01.

What about the “proportion of mobile C. elegans dauer larvae” value [2] of the same compound?
The value was 1.

What about the “proportion of mobile D. dipsaci” value [3] of the same compound?
Its value is 1.

What does the source list for `Brc1ccc(-c2nnc(-c3cccs3)o2)o1`?
proportion of mobile M. hapla J2 [1]: 1.07; proportion of mobile C. elegans dauer larvae [2]: 0.75; proportion of mobile D. dipsaci [3]: 0.362 (active)

With `N#Cc1ccccc1NC(=O)CSc1nnc(-c2ccccc2)o1` as the compound, how does the “proportion of mobile M. hapla J2” value [1] read?
Its value is 0.955.

What about the “proportion of mobile C. elegans dauer larvae” value [2] of the same compound?
The value was 1.

What about the “proportion of mobile D. dipsaci” value [3] of the same compound?
Its value is 1.

`Cc1ccc(OCc2nc(-c3ccc(Cl)cc3)no2)cc1` was tested. Which “proportion of mobile M. hapla J2” value [1] did it give?
The value was 0.901.

What about the “proportion of mobile C. elegans dauer larvae” value [2] of the same compound?
Its value is 1.

And the “proportion of mobile D. dipsaci” value [3]?
Its value is 1.

For `Cc1cc(OCc2nc(-c3ccccc3)no2)cc(C)c1Cl`, which “proportion of mobile M. hapla J2” value [1] is on record?
Its value is 1.05.

What about the “proportion of mobile C. elegans dauer larvae” value [2] of the same compound?
The value was 1.

And the “proportion of mobile D. dipsaci” value [3]?
The value was 1.

Which results are given for `CCOc1ccccc1-c1nnc(SCC(=O)c2ccccc2)o1`?
proportion of mobile M. hapla J2 [1]: 1.01; proportion of mobile C. elegans dauer larvae [2]: 1; proportion of mobile D. dipsaci [3]: 1

Which “proportion of mobile M. hapla J2” value [1] does the source give for `COc1ccc(-c2nnc(SCC(=O)N3CC(C)CC(C)C3)o2)cc1` (centres undefined) here?
Its value is 1.05.

What about the “proportion of mobile C. elegans dauer larvae” value [2] of the same compound?
Its value is 1.

And the “proportion of mobile D. dipsaci” value [3]?
Its value is 1.

With `COc1ccc(-c2nc(C3CCCCC3)no2)cc1` as the compound, how does the “proportion of mobile M. hapla J2” value [1] read?
The value was 0.896.

What about the “proportion of mobile C. elegans dauer larvae” value [2] of the same compound?
Its value is 1.

And the “proportion of mobile D. dipsaci” value [3]?
Its value is 1.
